The campaign covered roughly 2,500 compounds. About 1,100 (44%) were called active. The set was probably picked from earlier hits. This is one part of the list. Values without a mark were called inactive.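 Rule for the calls: active = inhibition above 50% at 4 µM in the single-point screen; inactive = inhibition of 50% or less.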
assay: TNF-a-driven NF-kB reporter inhibitors, primary screen, selectivity assay for NOD1/NOD2 signaling inhibitor project, cell-based, HEK293T NF-kB-Luc, luminescence (AID 1852); conditions: TNF-a induced, 14 h, at 4 µM, active compounds read high

Structure (SMILES)	inhibition
COc1ccc(S(=O)(=O)NC(C)C(=O)Nc2cccc([N+](=O)[O-])c2)cc1 (stereo not given)	36.7%
CC(C)(C)c1ccc(-c2noc(CCC(=O)NCc3ccco3)n2)cc1	44.3%
COc1ccc(C(=O)Nc2nc3ccccc3s2)c(OC)c1	88% (active)
Cc1ccc(Cc2c(C)c(C#N)c3[nH]c4ccccc4n3c2=O)cc1	74.6% (active)
Cn1cccc1Cc1nnc(SCC(=O)Nc2cccc(Cl)c2)n1-c1ccc(F)cc1	11.5%
Cn1nccc1C(=O)NC1CCCc2c1cnn2-c1ccc(F)cc1F (stereo not given)	39.9%
Cc1nc(N2CCN(c3ccccn3)CC2)c2c(C)c(C(=O)Nc3ccccc3F)sc2n1	4.6%
CCC(C)Cn1c(C)nc2ccccc21 (stereo not given)	28%
COc1ccccc1-c1nnc(Sc2nc([N+](=O)[O-])nn2C)o1	54.9% (active)
O=C(CCl)Nc1cccc(S(=O)(=O)N2CCCCCC2)c1	30.6%
CC(C)c1noc2ncc(C(=O)c3cc(Cl)cc(Cl)c3O)cc12	60.1% (active)
NC(=O)c1sc2nc3c(c(-c4cccs4)c2c1N)CCCCC3	90% (active)
Nc1ccc(S(=O)(=O)Nc2nccc(/C=C/c3cccc(Br)c3)n2)cc1	36.8%
COc1ccc2c(c1)c(=O)oc1c(C)c(OCc3ccc(C(=O)O)cc3)ccc12	34.1%
O=C1c2ccccc2S(=O)(=O)N1Cc1nc2ccccc2s1	53.2% (active)
CC1=CC(C)(C)Nc2ccc(OC(=O)C(C)N3C(=O)c4ccccc4C3=O)cc21 (stereo not given)	40.1%
CC[C@@]1(O)C(=O)OCc2c1cc1n(c2=O)Cc2cc3c(N)cccc3nc2-1	88.3% (active)
O=C(Nc1ccc(Cl)cn1)C1CCN(c2ncnc3c2nc2n3CCCCC2)CC1	76.4% (active)
CCn1c(=O)c2c(cnn2C)c2ccccc21	81.7% (active)
COc1ccc(-c2csc(NC(=O)C3=NN(c4ccccc4)C(=O)CC3)n2)cc1	-64.2%

Structure (SMILES)	inhibition
CCSCCc1nnc(NC(=O)Nc2cccc(C(F)(F)F)c2)s1	7.5%
CCC(C)(C)c1ccc(OCCCC[n+]2cccc(C)c2C)c(C(C)(C)CC)c1	18.8%
CC1=C/C(=N\OS(=O)(=O)c2ccccc2)C=CC1=O	57.4% (active)
C=CCNC(=S)N/N=C(\C)c1ccccn1	111% (active)
Cc1c(C#N)c(NC(=O)CCl)n(Cc2ccccc2)c1C	95.9% (active)
OCCCNc1cc(-c2ccnc(Nc3cccc(Cl)c3)n2)ccn1	96.3% (active)
CNC(=O)COC(=O)c1ccccc1C(=O)c1ccc(Cl)c([N+](=O)[O-])c1	81.6% (active)
COc1cccc(OCCn2cc(C=O)c3ccccc32)c1	42.4%
CN(C)/C=C/C(=O)c1ccc2noc(-c3ccccc3)c2c1	30.4%
CS(=O)(=O)C1=NN2C(=N)/C(=C\c3ccc(OCCOc4ccccc4)cc3)C(=O)N=C2S1	-28.3%
O=C1C(=O)c2ccc(-c3ccccc3)cc2-c2ccccc21	102% (active)
Cc1c(O)ccc2c(-c3ccccc3)cc(=O)oc12	30.3%
CCOC(=O)/C=C/C(=O)Nc1ccc(S(=O)(=O)N(C)c2ccccc2)cc1	-15.6%
Cc1cc(C(=O)COc2cccnc2[N+](=O)[O-])c(C)n1Cc1ccco1	-11%
O=C(CSc1nnnn1C1CC2CCC1C2)Nc1ccnc2ccccc12 (stereo not given)	54.8% (active)
COc1cccc(/C=C/C(=C2/C(=O)N(c3ccccc3)N=C2C)c2ccccc2)c1OC	7.3%
CC(C)COc1ccc(C(=O)Nc2sc3c(c2C(=O)O)CC(C)(C)OC3)cc1	35.4%
O=C(/C(=C/c1ccc(Cl)cc1)c1nc2ccccc2[nH]1)c1cccs1	106% (active)
O=C(/C=C/c1ccc([N+](=O)[O-])s1)N1CCN(c2ccccc2)CC1	10.5%
CCN(CC)S(=O)(=O)c1cccc(NC(=O)c2ccc(Br)cc2)c1	27.5%

Structure (SMILES)	inhibition
COc1ccccc1C(=O)Nc1nc2ccccc2[nH]1	82.8% (active)
Cc1nn(-c2ccccc2)c(Cl)c1C(=O)N1CCN(c2ncnc3c2cnn3-c2ccccc2)CC1	86.6% (active)
Cc1[nH]n(-c2cccc(Cl)c2)c(=O)c1-c1ccc(Cl)cc1	51.9% (active)
O=[N+]([O-])c1cc(/C=N/Nc2nc3ccccc3[nH]2)c(O)cc1O	66.5% (active)
COc1ccc(C(=O)N2CCCC(N3CCN(c4ccccc4OC)CC3)C2)c(OC)n1 (stereo not given)	25%
COc1ccc(Br)cc1/C=C/C(=O)c1ccc(NC(C)=O)cc1	94.8% (active)
COc1ccc(CN(C)C(=O)c2cc(-c3ccc(C)cc3C)nc3ccccc23)c(OC)c1OC	-3.9%
NC(=S)n1[nH]c(-c2ccc([N+](=O)[O-])cc2)c(N=Nc2cccc(Cl)c2)c1=O	86.9% (active)
Cc1cc(C(=O)Nc2c(C)nn(Cc3c(Cl)cccc3Cl)c2C)no1	-34.2%
CCc1ccc(CN(C)C(=O)c2cc(COc3cccc4cnccc34)on2)cc1	80% (active)
CCOc1ccc(NC(=O)Nc2ccc3c(c2)N(C)C(=O)CS3)cc1	14.3%
COc1ccc(CCNc2ncnc3sccc23)cc1OC	60.1% (active)
COc1cc(/C=C2\COC/C(=C\c3cc(OC)c(OC)c(OC)c3)C2=O)cc(OC)c1OC	106% (active)
Cc1[nH]n(-c2ccccc2)c(=O)c1/C=N/NC(=O)c1cccc([N+](=O)[O-])c1	76.8% (active)
O=C(Nc1cccc(S(=O)(=O)N2CCCCC2)c1)Nc1ccc(Cl)cc1Cl	-29.7%
O=[N+]([O-])c1ccc(/C=N/N=C/c2ccc([N+](=O)[O-])o2)o1	83% (active)
CCCCCc1ccc(OCCCC[n+]2ccc(C)cc2)c(CCCCC)c1	6.6%
CCOc1ccc(-c2nc(CSCC(=O)N3CCN(c4cccc(OC)c4)CC3)c(C)o2)cc1	49.3%
COCC(C)n1c(C)cc(C(=O)COc2ccc(C)nc2[N+](=O)[O-])c1C (stereo not given)	41%
C[C@H]1O[C@@H](O[C@H]2[C@@H](O)C[C@H](O[C@H]3[C@@H](O)C[C@H](O[C@H]4CC[C@@]5(C)[C@H](CC[C@@H]6[C@@H]5C[C@@H](O)[C@]5(C)[C@@H](C7=CC(=O)OC7)CC[C@]65O)C4)O[C@@H]3C)O[C@@H]2C)C[C@H](O)[C@@H]1O	104% (active)
